# Results as given in publication PMC9911399, “Two distinct binding modes provide the RNA-binding protein RbFox with extraordinary sequence specificity”.
# Substitutions are numbered along the chain they refer to; changes in the protein carry UniProt numbers. The full ranking holds about 16,000 sequences; the median of “ka relative to ugcaugu” is about 0.0091, and the highest 2% start at about 0.032. For the sample, the highest values were picked, then their nearest neighbours and some sequences at random.
# T1: RBFOX1 RRM (Homo sapiens, UniProt Q9NWB1 109-208)
# T1 sequence: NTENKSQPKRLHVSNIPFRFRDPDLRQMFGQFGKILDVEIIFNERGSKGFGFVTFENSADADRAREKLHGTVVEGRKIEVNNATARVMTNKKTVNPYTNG
# B1: UCAGCGA (DNA:RNA)
# RNA: GGGAGACCGGAAUUCAGAUUGUCCUCAGCGAUUAAAUCCCGUCGUAGCCACCA
# DNA 1: CAATCTGAATTCCGGTCTCCC
# DNA 2: TGGTGGCTACGACGGGATT
# B2: ACCACAA (DNA:RNA)
# RNA: B1 RNA with U25A, A27C, G28A, G30A
# DNA 1: CAATCTGAATTCCGGTCTCCC
# DNA 2: TGGTGGCTACGACGGGATT
# B3: GUCGAGG (DNA:RNA)
# RNA: B1 RNA with U25G, C26U, A27C, C29A, A31G
# DNA 1: CAATCTGAATTCCGGTCTCCC
# DNA 2: TGGTGGCTACGACGGGATT
# B4: GACCCGU (DNA:RNA)
# RNA: B1 RNA with U25G, C26A, A27C, G28C, A31U
# DNA 1: CAATCTGAATTCCGGTCTCCC
# DNA 2: TGGTGGCTACGACGGGATT
# B5: AGAUGGC (DNA:RNA)
# RNA: B1 RNA with U25A, C26G, G28U, C29G, A31C
# DNA 1: CAATCTGAATTCCGGTCTCCC
# DNA 2: TGGTGGCTACGACGGGATT
# B6: CGCUGGA (DNA:RNA)
# RNA: B1 RNA with U25C, C26G, A27C, G28U, C29G
# DNA 1: CAATCTGAATTCCGGTCTCCC
# DNA 2: TGGTGGCTACGACGGGATT
# B7: GCUAUGG (DNA:RNA)
# RNA: B1 RNA with U25G, A27U, G28A, C29U, A31G
# DNA 1: CAATCTGAATTCCGGTCTCCC
# DNA 2: TGGTGGCTACGACGGGATT
# B8: CACCGAC (DNA:RNA)
# RNA: GGGAGACCGGAAUUCAGAUUGUCCCACCGACUUAAAUCCCGUCGUAGCCACCA
# DNA 1: CAATCTGAATTCCGGTCTCCC
# DNA 2: TGGTGGCTACGACGGGATT
# B9: GGAAGCG (DNA:RNA)
# RNA: B8 RNA with C25G, A26G, C27A, C28A, A30C, C31G
# DNA 1: CAATCTGAATTCCGGTCTCCC
# DNA 2: TGGTGGCTACGACGGGATT
# B10: CUCUACU (DNA:RNA)
# RNA: B8 RNA with A26U, C28U, G29A, A30C, C31U
# DNA 1: CAATCTGAATTCCGGTCTCCC
# DNA 2: TGGTGGCTACGACGGGATT
# B11: GUCAUUG (DNA:RNA)
# RNA: B8 RNA with C25G, A26U, C28A, G29U, A30U, C31G
# DNA 1: CAATCTGAATTCCGGTCTCCC
# DNA 2: TGGTGGCTACGACGGGATT
# B12: CGGCUGA (DNA:RNA)
# RNA: B8 RNA with A26G, C27G, G29U, A30G, C31A
# DNA 1: CAATCTGAATTCCGGTCTCCC
# DNA 2: TGGTGGCTACGACGGGATT
# B13: UGCUGGC (DNA:RNA)
# RNA: B8 RNA with C25U, A26G, C28U, A30G
# DNA 1: CAATCTGAATTCCGGTCTCCC
# DNA 2: TGGTGGCTACGACGGGATT
# B14: UGAUUCG (DNA:RNA)
# RNA: B1 RNA with C26G, G28U, C29U, G30C, A31G
# DNA 1: CAATCTGAATTCCGGTCTCCC
# DNA 2: TGGTGGCTACGACGGGATT
# B15: UGGCUGC (DNA:RNA)
# RNA: B8 RNA with C25U, A26G, C27G, G29U, A30G
# DNA 1: CAATCTGAATTCCGGTCTCCC
# DNA 2: TGGTGGCTACGACGGGATT
# B16: CGGCUGC (DNA:RNA)
# RNA: B8 RNA with A26G, C27G, G29U, A30G
# DNA 1: CAATCTGAATTCCGGTCTCCC
# DNA 2: TGGTGGCTACGACGGGATT
# B17: UGGCUGA (DNA:RNA)
# RNA: B1 RNA with C26G, A27G, G28C, C29U
# DNA 1: CAATCTGAATTCCGGTCTCCC
# DNA 2: TGGTGGCTACGACGGGATT
# B18: UGAUGGC (DNA:RNA)
# RNA: B1 RNA with C26G, G28U, C29G, A31C
# DNA 1: CAATCTGAATTCCGGTCTCCC
# DNA 2: TGGTGGCTACGACGGGATT
# B19: GUCCUGA (DNA:RNA)
# RNA: B8 RNA with C25G, A26U, G29U, A30G, C31A
# DNA 1: CAATCTGAATTCCGGTCTCCC
# DNA 2: TGGTGGCTACGACGGGATT
# B20: GUGCUGA (DNA:RNA)
# RNA: B1 RNA with U25G, C26U, A27G, G28C, C29U
# DNA 1: CAATCTGAATTCCGGTCTCCC
# DNA 2: TGGTGGCTACGACGGGATT
# B21: ACUAAUA (DNA:RNA)
# RNA: B1 RNA with U25A, A27U, G28A, C29A, G30U
# DNA 1: CAATCTGAATTCCGGTCTCCC
# DNA 2: TGGTGGCTACGACGGGATT
# B22: UCAUCUC (DNA:RNA)
# RNA: B1 RNA with G28U, G30U, A31C
# DNA 1: CAATCTGAATTCCGGTCTCCC
# DNA 2: TGGTGGCTACGACGGGATT
# B23: ACUUGAA (DNA:RNA)
# RNA: B8 RNA with C25A, A26C, C27U, C28U, C31A
# DNA 1: CAATCTGAATTCCGGTCTCCC
# DNA 2: TGGTGGCTACGACGGGATT
# B24: UAACAGC (DNA:RNA)
# RNA: B8 RNA with C25U, C27A, G29A, A30G
# DNA 1: CAATCTGAATTCCGGTCTCCC
# DNA 2: TGGTGGCTACGACGGGATT
# B25: CCUUGGA (DNA:RNA)
# RNA: B1 RNA with U25C, A27U, G28U, C29G
# DNA 1: CAATCTGAATTCCGGTCTCCC
# DNA 2: TGGTGGCTACGACGGGATT
# B26: UGAGAAC (DNA:RNA)
# RNA: B1 RNA with C26G, C29A, G30A, A31C
# DNA 1: CAATCTGAATTCCGGTCTCCC
# DNA 2: TGGTGGCTACGACGGGATT
# B27: GACUAUG (DNA:RNA)
# RNA: B8 RNA with C25G, C28U, G29A, A30U, C31G
# DNA 1: CAATCTGAATTCCGGTCTCCC
# DNA 2: TGGTGGCTACGACGGGATT
# B28: UAACGUU (DNA:RNA)
# RNA: B8 RNA with C25U, C27A, A30U, C31U
# DNA 1: CAATCTGAATTCCGGTCTCCC
# DNA 2: TGGTGGCTACGACGGGATT
# B29: GCACGUC (DNA:RNA)
# RNA: B8 RNA with C25G, A26C, C27A, A30U
# DNA 1: CAATCTGAATTCCGGTCTCCC
# DNA 2: TGGTGGCTACGACGGGATT
# B30: GCGUCCG (DNA:RNA)
# RNA: B1 RNA with U25G, A27G, G28U, G30C, A31G
# DNA 1: CAATCTGAATTCCGGTCTCCC
# DNA 2: TGGTGGCTACGACGGGATT
# B31: GCGCAGA (DNA:RNA)
# RNA: B1 RNA with U25G, A27G, G28C, C29A
# DNA 1: CAATCTGAATTCCGGTCTCCC
# DNA 2: TGGTGGCTACGACGGGATT
# B32: GCGCACC (DNA:RNA)
# RNA: B8 RNA with C25G, A26C, C27G, G29A, A30C
# DNA 1: CAATCTGAATTCCGGTCTCCC
# DNA 2: TGGTGGCTACGACGGGATT
# B33: GCACGCG (DNA:RNA)
# RNA: B8 RNA with C25G, A26C, C27A, A30C, C31G
# DNA 1: CAATCTGAATTCCGGTCTCCC
# DNA 2: TGGTGGCTACGACGGGATT
# B34: CGCGUCG (DNA:RNA)
# RNA: B8 RNA with A26G, C28G, G29U, A30C, C31G
# DNA 1: CAATCTGAATTCCGGTCTCCC
# DNA 2: TGGTGGCTACGACGGGATT
# B35: CGCCACG (DNA:RNA)
# RNA: B8 RNA with A26G, G29A, A30C, C31G
# DNA 1: CAATCTGAATTCCGGTCTCCC
# DNA 2: TGGTGGCTACGACGGGATT
# B36: GCACCGC (DNA:RNA)
# RNA: B1 RNA with U25G, G28C, A31C
# DNA 1: CAATCTGAATTCCGGTCTCCC
# DNA 2: TGGTGGCTACGACGGGATT
# B37: GCACCCG (DNA:RNA)
# RNA: B1 RNA with U25G, G28C, G30C, A31G
# DNA 1: CAATCTGAATTCCGGTCTCCC
# DNA 2: TGGTGGCTACGACGGGATT
# B38: CGCACGC (DNA:RNA)
# RNA: B8 RNA with A26G, C28A, G29C, A30G
# DNA 1: CAATCTGAATTCCGGTCTCCC
# DNA 2: TGGTGGCTACGACGGGATT
# B39: GCACGCU (DNA:RNA)
# RNA: B8 RNA with C25G, A26C, C27A, A30C, C31U
# DNA 1: CAATCTGAATTCCGGTCTCCC
# DNA 2: TGGTGGCTACGACGGGATT
# B40: GCGCACG (DNA:RNA)
# RNA: B8 RNA with C25G, A26C, C27G, G29A, A30C, C31G
# DNA 1: CAATCTGAATTCCGGTCTCCC
# DNA 2: TGGTGGCTACGACGGGATT
# Biological target: T1, RBFOX1 RRM
# Test: EMSA; HiTS-Eq, 1 nM pool, 10 min; buffer printed only for the single-RNA assays: 10 mM Tris pH 7.5, 150 mM NaCl, 3.4 mM EDTA, 0.001% NP-40, 30 C
# Details: tags: His6 N-terminal (pET28a); label: 5' 32P
# How it was run: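 Purified RbFox RRM (wild type or mutant) was equilibrated for 10 min in 50 µL with 1 nM of a 5′-radiolabelled pool of RNA with 7 randomized nucleotides, its flanks annealed to DNA oligonucleotides, across increasing protein concentrations. Free RNA was separated by 8% native PAGE, excised, reverse-transcribed, PCR-barcoded and sequenced on an Illumina HiSeq 2500. Relative association constants came from read-count changes of each variant against the control reaction, normalised to the cognate motif.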
row,Binder,binding signal
1,B1,0.00561 KA relative to UGCAUGU
2,B2,0.00102 KA relative to UGCAUGU
3,B3,0.0114 KA relative to UGCAUGU
4,B4,0.00715 KA relative to UGCAUGU
5,B5,0.0111 KA relative to UGCAUGU
6,B6,0.00997 KA relative to UGCAUGU
7,B7,0.0134 KA relative to UGCAUGU
8,B8,0.00223 KA relative to UGCAUGU
9,B9,0.0177 KA relative to UGCAUGU
10,B10,0.00629 KA relative to UGCAUGU
11,B11,0.0126 KA relative to UGCAUGU
12,B12,0.022 KA relative to UGCAUGU
13,B13,0.0238 KA relative to UGCAUGU
14,B14,0.0228 KA relative to UGCAUGU
15,B15,0.0373 KA relative to UGCAUGU
16,B16,0.018 KA relative to UGCAUGU
17,B17,0.036 KA relative to UGCAUGU
18,B18,0.0129 KA relative to UGCAUGU
19,B19,0.0213 KA relative to UGCAUGU
20,B20,0.0323 KA relative to UGCAUGU

row,Binder,binding signal
1,B21,0.00101 KA relative to UGCAUGU
2,B22,0.00423 KA relative to UGCAUGU
3,B23,0.0101 KA relative to UGCAUGU
4,B24,0.00375 KA relative to UGCAUGU
5,B25,0.00739 KA relative to UGCAUGU
6,B26,0.0124 KA relative to UGCAUGU
7,B27,0.0187 KA relative to UGCAUGU
8,B28,0.00814 KA relative to UGCAUGU
9,B29,0.0416 KA relative to UGCAUGU
10,B30,0.0136 KA relative to UGCAUGU
11,B31,0.0118 KA relative to UGCAUGU
12,B32,0.0133 KA relative to UGCAUGU
13,B33,0.0376 KA relative to UGCAUGU
14,B34,0.0133 KA relative to UGCAUGU
15,B35,0.0114 KA relative to UGCAUGU
16,B36,0.00949 KA relative to UGCAUGU
17,B37,0.00754 KA relative to UGCAUGU
18,B38,0.0306 KA relative to UGCAUGU
19,B39,0.0317 KA relative to UGCAUGU
20,B40,0.062 KA relative to UGCAUGU
